PubChem BioAssay (NCI)
Compounds without any hit were thinned out: in the full panel of roughly 79,000, 15% have a hit. A number with no mark means an inactive call. The source made the active and inactive calls. Rule as the data show it: active = growth inhibition above about 70%; inactive = the rest.

What was measured:
[1] = NCI Yeast Anticancer Drug Screen. Data for the rad52 strain (AID 147);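 also: 0% = growth of vehicle-treated control cultures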; settings: S. cerevisiae rad52 mutant growth inhibition, stronger effect = higher value
Procedure, shortened: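 Measured: yeast growth inhibition. System: strain with a defined DNA damage repair alteration. Reference: vehicle-treated control cultures.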

[2] = NCI Yeast Anticancer Drug Screen. Data for the wt1 strain (AID 149);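 also: 0% = growth of vehicle-treated wt1 cultures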; settings: S. cerevisiae wt1 strain (SPY 50644) growth inhibition, stronger effect = higher value
Procedure, shortened: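 Vehicle-normalised growth inhibition; strain wt1; compound exposure.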

[3] = NCI Yeast Anticancer Drug Screen. Data for the mgt1 strain (AID 153); settings: S. cerevisiae mgt1 mutant growth inhibition, stronger effect = higher value
Procedure, shortened: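 After exposure of the mgt1 yeast mutant to compound, growth was measured and reported as inhibition compared with vehicle controls.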

[4] = NCI Yeast Anticancer Drug Screen. Data for the rad50 strain (AID 155);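 also: 0% = growth of vehicle-only cultures of the same strain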; settings: S. cerevisiae rad50 strain growth inhibition, stronger effect = higher value
Procedure, shortened: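 A DNA repair-deficient yeast mutant serves as the test organism; compound-induced growth inhibition is calculated against vehicle-treated cells.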

[5] = NCI Yeast Anticancer Drug Screen. Data for the mec2-1 strain (AID 157); settings: S. cerevisiae mec2-1 strain, stronger effect = higher value
Procedure, shortened: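 Test agents were screened against the mec2-1 yeast strain, with defined DNA repair or cell cycle alteration. Growth was scored as inhibition against vehicle-only controls.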

[6] = NCI Yeast Anticancer Drug Screen. Data for the rad14 strain (AID 159);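 also: 0% = growth of vehicle-treated control cultures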; settings: S. cerevisiae rad14 strain growth inhibition, stronger effect = higher value
Procedure, shortened: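 Vehicle-treated cultures served as the baseline for growth inhibition of a DNA repair-mutant yeast strain exposed to each compound.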

[7] = NCI Yeast Anticancer Drug Screen. Data for the CLN2oe strain (AID 163);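 also: 0% = growth of vehicle-only control cultures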; settings: S. cerevisiae CLN2oe strain, stronger effect = higher value
Procedure, shortened: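 Here, growth inhibition in a cell-cycle-altered yeast strain after compound exposure was quantified against vehicle control growth.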

[8] = NCI Yeast Anticancer Drug Screen. Data for the cln2 rad14 strain (AID 165);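 also: 0% = growth equal to vehicle treated cultures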; settings: S. cerevisiae cln2 rad14 strain, stronger effect = higher value
Procedure, shortened: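 Growth of compound-exposed yeast (cln2 rad14 genotype) measured and expressed as inhibition relative to vehicle.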

[9] = NCI Yeast Anticancer Drug Screen. Data for the bub3 strain (AID 167); settings: S. cerevisiae bub3 mutant strain, stronger effect = higher value
Procedure, shortened: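 Inhibition values come from growth of compound-treated mutant yeast normalised to vehicle-treated controls.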

[10] = NCI Yeast Anticancer Drug Screen. Data for the mlh1 strain (AID 171);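 also: 0% = growth of vehicle-treated control cultures of the same strain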; settings: S. cerevisiae mlh1 strain growth inhibition, stronger effect = higher value
Procedure, shortened: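 Here the genetically defined yeast mutant is grown with each compound, and the extent to which its growth falls below that of vehicle-exposed cells is reported.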

[11] = NCI Yeast Anticancer Drug Screen. Data for the sgs1 strain (AID 173);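 also: 0% = growth of vehicle-only control cultures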; settings: S. cerevisiae sgs1 mutant, stronger effect = higher value
Procedure, shortened: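 Relative growth inhibition, referenced to vehicle, was determined in a yeast strain with a defined alteration affecting DNA damage repair or cell cycle control after compound exposure.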

[12] = NCI Yeast Anticancer Drug Screen. Data for the mlh1 rad18 strain (AID 175); settings: S. cerevisiae mlh1 rad18 strain growth inhibition, stronger effect = higher value
Procedure, shortened: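 In this whole-cell yeast screen, a strain with altered DNA damage repair is challenged with compound, and its growth is measured against matched vehicle-treated controls.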

[13] = NCI Yeast Anticancer Drug Screen. Data for the rad18 strain (AID 177); settings: S. cerevisiae rad18 mutant growth inhibition, stronger effect = higher value
Procedure, shortened: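 Screen uses a yeast strain with a defined lesion in DNA damage repair; compound effect is read as loss of growth compared to untreated vehicle cultures.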

[14] = NCI Yeast Anticancer Drug Screen. Data for the sgs1 mgt1 strain (AID 161);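 also: 0% = growth of cultures given vehicle only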; settings: S. cerevisiae sgs1 mgt1 strain, stronger effect = higher value
Procedure, shortened: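 Test agents were incubated with a DNA-repair-mutant yeast strain. Growth was then read and compared against vehicle-treated controls.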

[15] = NCI Yeast Anticancer Drug Screen. Data for the wt2 strain (AID 169);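 also: 0% = growth of vehicle-treated yeast cultures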; settings: S. cerevisiae wt2 strain growth inhibition, stronger effect = higher value
Procedure, shortened: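 Genetically defined yeast strains from a DNA-repair/cell-cycle panel were used. Compound-exposed yeast growth was measured, and the inhibition was calculated relative to vehicle treatment.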

[16] = at 5.0 µM (retest, dose inferred, filed as 0.5)
[17] = at 50.0 µM (retest, dose inferred, filed as 5.0)

CC(C)C(=O)CC(Sc1ccc(N)cc1)c1ccccc1 (stereo not drawn)
growth inhibition ([1]; at 1.2 µM): 2% | growth inhibition ([1]; at 3.7 µM): 8% | growth inhibition ([1]; at 11.0 µM): 23% | growth inhibition ([1]; at 33.0 µM): 47% | growth inhibition ([1]; at 100.0 µM): 83% (active) | growth inhibition ([2]; at 1.2 µM): -4% | growth inhibition ([2]; at 3.7 µM): -4% | growth inhibition ([2]; at 11.0 µM): -1% | growth inhibition ([2]; at 33.0 µM): 10% | growth inhibition ([2]; at 100.0 µM): 18% | growth inhibition ([3]; at 1.2 µM): -2% | growth inhibition ([3]; at 3.7 µM): -5% | growth inhibition ([3]; at 11.0 µM): 27% | growth inhibition ([3]; at 33.0 µM): 32% | growth inhibition ([3]; at 100.0 µM): 58% | growth inhibition ([4]; at 1.2 µM): -1% | growth inhibition ([4]; at 3.7 µM): 1% | growth inhibition [4, 16]: -22% | growth inhibition ([4]; at 11.0 µM): -19% | growth inhibition ([4]; at 33.0 µM): 24% | growth inhibition [4, 17]: 77% (active) | growth inhibition ([4]; at 50.0 µM): 55.6% | growth inhibition ([4]; at 100.0 µM): 42% | growth inhibition ([5]; at 1.2 µM): 1% | growth inhibition ([5]; at 3.7 µM): -2% | growth inhibition [5, 16]: -2% | growth inhibition ([5]; at 11.0 µM): 10% | growth inhibition ([5]; at 33.0 µM): 27% | growth inhibition [5, 17]: 88% (active) | growth inhibition ([5]; at 50.0 µM): 36.5% | growth inhibition ([5]; at 100.0 µM): 40% | growth inhibition ([6]; at 1.2 µM): 1% | growth inhibition ([6]; at 3.7 µM): 2% | growth inhibition ([6]; at 11.0 µM): 6% | growth inhibition ([6]; at 33.0 µM): 25% | growth inhibition ([6]; at 100.0 µM): 46% | growth inhibition ([7]; at 1.2 µM): -2% | growth inhibition ([7]; at 3.7 µM): -13% | growth inhibition ([7]; at 11.0 µM): -7% | growth inhibition ([7]; at 33.0 µM): 20% | growth inhibition ([7]; at 100.0 µM): 35% | growth inhibition [8, 16]: -3% | growth inhibition [8, 17]: 57% | growth inhibition ([8]; at 50.0 µM): 27.8% | growth inhibition ([9]; at 1.2 µM): 87% (active) | growth inhibition ([9]; at 3.7 µM): 89% (active) | growth inhibition [9, 16]: 89% (active) | growth inhibition ([9]; at 11.0 µM): 90% (active) | growth inhibition ([9]; at 33.0 µM): 91% (active) | growth inhibition [9, 17]: 98% (active) | growth inhibition ([9]; at 50.0 µM): 85.1% (active) | growth inhibition ([9]; at 100.0 µM): 92% (active) | growth inhibition ([10]; at 1.2 µM): 1% | growth inhibition ([10]; at 3.7 µM): -2% | growth inhibition ([10]; at 11.0 µM): 7% | growth inhibition ([10]; at 33.0 µM): 30% | growth inhibition ([10]; at 100.0 µM): 48% | growth inhibition ([11]; at 1.2 µM): 0% | growth inhibition ([11]; at 3.7 µM): 4% | growth inhibition ([11]; at 11.0 µM): 22% | growth inhibition ([11]; at 33.0 µM): 62% | growth inhibition ([11]; at 100.0 µM): 79% (active) | growth inhibition [12, 16]: -19% | growth inhibition [12, 17]: 85% (active) | growth inhibition ([12]; at 50.0 µM): 42.5% | growth inhibition ([13]; at 1.2 µM): -8% | growth inhibition ([13]; at 3.7 µM): -2% | growth inhibition ([13]; at 11.0 µM): 12% | growth inhibition ([13]; at 33.0 µM): 30% | growth inhibition ([13]; at 100.0 µM): 52%

CN1C(=O)C(CC(=O)O)NC1=S (stereo not drawn)
growth inhibition ([1]; at 1.2 µM): 0% | growth inhibition ([1]; at 3.7 µM): 0% | growth inhibition ([1]; at 11.0 µM): -1% | growth inhibition ([1]; at 33.0 µM): 6% | growth inhibition ([1]; at 100.0 µM): 22% | growth inhibition ([2]; at 1.2 µM): -2% | growth inhibition ([2]; at 3.7 µM): -2% | growth inhibition ([2]; at 11.0 µM): 1% | growth inhibition ([2]; at 33.0 µM): 3% | growth inhibition ([2]; at 100.0 µM): 11% | growth inhibition ([3]; at 1.2 µM): -3% | growth inhibition ([3]; at 3.7 µM): -2% | growth inhibition ([3]; at 11.0 µM): 1% | growth inhibition ([3]; at 33.0 µM): 21% | growth inhibition ([3]; at 100.0 µM): 27% | growth inhibition ([4]; at 1.2 µM): -1% | growth inhibition ([4]; at 3.7 µM): -2% | growth inhibition [4, 16]: 20% | growth inhibition ([4]; at 11.0 µM): 2% | growth inhibition ([4]; at 33.0 µM): 9% | growth inhibition [4, 17]: 14% | growth inhibition ([4]; at 50.0 µM): 61.9% | growth inhibition ([4]; at 100.0 µM): 25% | growth inhibition ([5]; at 1.2 µM): 1% | growth inhibition ([5]; at 3.7 µM): 3% | growth inhibition [5, 16]: 2% | growth inhibition ([5]; at 11.0 µM): 4% | growth inhibition ([5]; at 33.0 µM): 15% | growth inhibition [5, 17]: 27% | growth inhibition ([5]; at 50.0 µM): 33.9% | growth inhibition ([5]; at 100.0 µM): 47% | growth inhibition ([6]; at 1.2 µM): 0% | growth inhibition ([6]; at 3.7 µM): 0% | growth inhibition ([6]; at 11.0 µM): -1% | growth inhibition ([6]; at 33.0 µM): 16% | growth inhibition ([6]; at 100.0 µM): 39% | growth inhibition [14, 16]: -1% | growth inhibition [14, 17]: 17% | growth inhibition ([14]; at 50.0 µM): 58.2% | growth inhibition ([7]; at 1.2 µM): -3% | growth inhibition ([7]; at 3.7 µM): -3% | growth inhibition ([7]; at 11.0 µM): -1% | growth inhibition ([7]; at 33.0 µM): -2% | growth inhibition ([7]; at 100.0 µM): 2% | growth inhibition [8, 16]: -10% | growth inhibition [8, 17]: 12% | growth inhibition ([8]; at 50.0 µM): 2.1% | growth inhibition ([9]; at 1.2 µM): -4% | growth inhibition ([9]; at 3.7 µM): -7% | growth inhibition [9, 16]: -10% | growth inhibition ([9]; at 11.0 µM): -3% | growth inhibition ([9]; at 33.0 µM): 3% | growth inhibition [9, 17]: 2% | growth inhibition ([9]; at 50.0 µM): 65.8% | growth inhibition ([9]; at 100.0 µM): 43% | growth inhibition ([15]; at 1.2 µM): -2% | growth inhibition ([15]; at 3.7 µM): 0% | growth inhibition ([15]; at 11.0 µM): 3% | growth inhibition ([15]; at 33.0 µM): 7% | growth inhibition ([15]; at 100.0 µM): 20% | growth inhibition ([11]; at 1.2 µM): 0% | growth inhibition ([11]; at 3.7 µM): 5% | growth inhibition ([11]; at 11.0 µM): 9% | growth inhibition ([11]; at 33.0 µM): 24% | growth inhibition ([11]; at 100.0 µM): 70% (active) | growth inhibition [12, 16]: -11% | growth inhibition [12, 17]: 62% | growth inhibition ([12]; at 50.0 µM): 25.7% | growth inhibition ([13]; at 1.2 µM): 1% | growth inhibition ([13]; at 3.7 µM): 0% | growth inhibition ([13]; at 11.0 µM): -9% | growth inhibition ([13]; at 33.0 µM): 15% | growth inhibition ([13]; at 100.0 µM): 45%
